Assay results as given in the supplement of paper PMC10849652.
The full data set covers some 7,900 targets. This sample favours those with a hit. About 0.6% of all pairs of compound and target were hits.

Assays:
Experiment in all cases: log2 fold change, soluble protein after heating vs DMSO (PISA); higher = thermal stabilisation; K562 cells, 10 uM, 30 min; active = over 0.2 and 3.5 SD of the protein, either way, in both replicates (recomputed)
saracatinib = compound: CN1CCN(CCOc2cc(OC3CCOCC3)c3c(Nc4c(Cl)ccc5c4OCO5)ncnc3c2)CC1 [saracatinib]
Procedure, shortened: (§1)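 K562 cells at 2×10^6 cells/mL were treated with 10 μM compound for 30 min. Aliquots were heated for 3 min across 48°C-58°C, pooled, and extracted in PBS with 0.5% NP-40 at 4°C; soluble protein was the supernatant after 21,000xg for 90 min. Soluble protein was quantified by TMTpro 16plex LC-MS/MS with channel sums equalised, and reported as log2 fold change in thermal stability against DMSO controls, with values from duplicates.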

sotrastaurin = compound: CN1CCN(c2nc(C3=C(c4c[nH]c5ccccc45)C(=O)NC3=O)c3ccccc3n2)CC1 [sotrastaurin]
Procedure, shortened: as §1

alvocidib = compound: CN1CC[C@H](c2c(O)cc(O)c3c(=O)cc(-c4ccccc4Cl)oc23)[C@H](O)C1 [alvocidib]
Procedure, shortened: as §1

Tubastatin A = compound: CN1CCc2c(c3ccccc3n2Cc2ccc(C(=O)NO)cc2)C1 [Tubastatin A]
Procedure, shortened: as §1

[1] = compound: CNC(=O)C1=CC=CC=C1NC2=NC(=NC=C2Cl)NC3=C(C=C(C=C3)N4CCOCC4)OC
Procedure, shortened: as §1

defactinib = compound: CNC(=O)c1ccc(Nc2ncc(C(F)(F)F)c(NCc3nccnc3N(C)S(C)(=O)=O)n2)cc1 [defactinib]
Procedure, shortened: as §1

rucaparib = compound: CNCc1ccc(-c2[nH]c3cc(F)cc4c3c2CCNC4=O)cc1 [rucaparib]
Procedure, shortened: as §1

[2] = compound: CNc1nc(-c2ccc3c(N)n[nH]c3c2)cc(N2C[C@@H](C(=O)NC3CCCCC3)CC[C@H]2C)n1
Procedure, shortened: as §1

encorafenib = compound: COC(=O)N[C@@H](C)CNc1nccc(-c2cn(C(C)C)nc2-c2cc(Cl)cc(NS(C)(=O)=O)c2F)n1 [encorafenib]
Procedure, shortened: as §1

[3] = compound: COC(=O)[C@H](CCSC)NC(=O)C1=C(C=C(C=C1)NC[C@H](CS)N)C2=CC=CC=C2
Procedure, shortened: as §1

[4] = compound: COC1=CC=C(C=C1)CN2C=CC3=C2C=C(C=C3)C(=O)NO
Procedure, shortened: as §1

filanesib = compound: CON(C)C(=O)N1N=C(c2cc(F)ccc2F)S[C@@]1(CCCN)c1ccccc1 [filanesib]
Procedure, shortened: as §1

zotarolimus = compound: CO[C@H]1C[C@@H]2CC[C@@H](C)[C@@](O)(O2)C(=O)C(=O)N2CCCC[C@H]2C(=O)O[C@H]([C@H](C)C[C@@H]2CC[C@H](n3cnnn3)[C@H](OC)C2)CC(=O)[C@H](C)/C=C(\C)[C@@H](O)[C@@H](OC)C(=O)[C@H](C)C[C@H](C)/C=C/C=C/C=C/1C [zotarolimus]
Procedure, shortened: as §1

idasanutlin = compound: COc1cc(C(=O)O)ccc1NC(=O)[C@@H]1N[C@@H](CC(C)(C)C)[C@](C#N)(c2ccc(Cl)cc2F)[C@H]1c1cccc(Cl)c1F [idasanutlin]
Procedure, shortened: as §1

alisertib = compound: COc1cc(Nc2ncc3c(n2)-c2ccc(Cl)cc2C(c2c(F)cccc2OC)=NC3)ccc1C(=O)O [alisertib]
Procedure, shortened: as §1

[5] = compound: COc1cc2nc(-c3cc(F)ccc3O)nc(N[C@@H]3CNC[C@H]3C(C)(C)O)c2cc1OC
Procedure, shortened: as §1

gefitinib = compound: COc1cc2ncnc(Nc3ccc(F)c(Cl)c3)c2cc1OCCCN1CCOCC1 [gefitinib]
Procedure, shortened: as §1

[6] = compound: COc1cccc2cc(-c3nc([C@H]4CC[C@H](C(=O)O)CC4)n4ncnc(N)c34)[nH]c12
Procedure, shortened: as §1

lapatinib = compound: CS(=O)(=O)CCNCc1ccc(-c2ccc3ncnc(Nc4ccc(OCc5cccc(F)c5)c(Cl)c4)c3c2)o1 [lapatinib]
Procedure, shortened: as §1

pictilisib = compound: CS(=O)(=O)N1CCN(Cc2cc3nc(-c4cccc5[nH]ncc45)nc(N4CCOCC4)c3s2)CC1 [pictilisib]
Procedure, shortened: as §1

Measured: log2 fold change

SLIRP (UniProt Q9GZT3)
inactive: saracatinib -0.068 | sotrastaurin -0.141 | alvocidib -0.143 | Tubastatin A 0.019 | [1] -0.045 | defactinib -0.005 | rucaparib 0.148 | [2] -0.185 | encorafenib -0.094 | [3] 0.096 | [4] 0.088 | zotarolimus -0.054 | idasanutlin 0.041 | alisertib -0.08 | gefitinib 0.041 | [6] 0.023 | lapatinib -0.042 | pictilisib -0.15
active: filanesib -0.429 | [5] -0.648

SLC35F6 (UniProt Q8N357)
inactive: saracatinib 0.182 | sotrastaurin -0.071 | alvocidib -0.002 | Tubastatin A -0.05 | [1] -0.025 | defactinib -0.043 | rucaparib -0.004 | [2] -0.247 | encorafenib -0.042 | [3] 0.007 | filanesib -0.001 | zotarolimus 0.016 | idasanutlin 0.02 | alisertib -0.052 | [5] 0.033 | gefitinib 0 | [6] 0.037 | lapatinib -0.076

SLC30A7 (UniProt Q8NEW0)
Chain of UniProt Q8NEW0 (Q8NEW0 whole entry, looked up): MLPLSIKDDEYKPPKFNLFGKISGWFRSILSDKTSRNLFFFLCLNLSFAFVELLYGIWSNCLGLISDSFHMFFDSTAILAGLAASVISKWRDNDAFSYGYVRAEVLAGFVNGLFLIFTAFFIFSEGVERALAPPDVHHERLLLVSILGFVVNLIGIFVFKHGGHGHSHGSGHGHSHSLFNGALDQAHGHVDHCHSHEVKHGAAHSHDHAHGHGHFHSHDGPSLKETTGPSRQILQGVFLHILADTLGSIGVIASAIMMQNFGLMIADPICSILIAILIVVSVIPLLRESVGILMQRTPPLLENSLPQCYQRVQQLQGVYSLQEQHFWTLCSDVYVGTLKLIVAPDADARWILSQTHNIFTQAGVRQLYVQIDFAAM
inactive: saracatinib 0.077 | sotrastaurin 0.101 | alvocidib -0.105 | Tubastatin A -0.107 | [1] 0.016 | defactinib -0.051 | rucaparib 0.02 | [2] -0.026 | encorafenib 0.059 | [3] 0.029 | [4] -0.105 | filanesib -0.086 | zotarolimus -0.025 | idasanutlin -0.121 | alisertib -0.019 | [5] 0.088 | gefitinib 0.017 | [6] 0.184 | lapatinib -0.013 | pictilisib 0.028

TATDN2 (UniProt Q93075)
Chain of UniProt Q93075 (Q93075 whole entry, looked up): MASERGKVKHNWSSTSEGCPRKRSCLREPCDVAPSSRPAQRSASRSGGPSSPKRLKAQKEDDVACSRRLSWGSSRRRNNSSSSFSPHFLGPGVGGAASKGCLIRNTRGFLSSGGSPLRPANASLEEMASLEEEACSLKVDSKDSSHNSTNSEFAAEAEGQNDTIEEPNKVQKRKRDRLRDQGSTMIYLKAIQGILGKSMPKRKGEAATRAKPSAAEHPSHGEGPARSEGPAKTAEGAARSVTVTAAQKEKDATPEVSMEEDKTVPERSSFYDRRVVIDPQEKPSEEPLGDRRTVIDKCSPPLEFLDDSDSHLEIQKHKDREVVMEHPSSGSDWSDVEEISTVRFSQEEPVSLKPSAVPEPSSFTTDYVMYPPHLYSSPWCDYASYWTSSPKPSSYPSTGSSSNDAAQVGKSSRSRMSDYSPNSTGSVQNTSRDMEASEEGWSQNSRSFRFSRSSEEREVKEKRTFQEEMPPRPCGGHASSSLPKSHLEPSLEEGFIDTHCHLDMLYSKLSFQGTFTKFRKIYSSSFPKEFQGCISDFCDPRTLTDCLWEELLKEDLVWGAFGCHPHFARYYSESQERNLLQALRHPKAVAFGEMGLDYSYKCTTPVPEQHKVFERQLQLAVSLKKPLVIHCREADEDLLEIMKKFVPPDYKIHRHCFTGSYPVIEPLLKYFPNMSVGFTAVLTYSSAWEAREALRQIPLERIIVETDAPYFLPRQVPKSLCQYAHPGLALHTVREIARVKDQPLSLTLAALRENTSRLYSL
inactive: saracatinib -0.017 | sotrastaurin 0.111 | alvocidib -0.136 | Tubastatin A -0.094 | [1] -0.002 | defactinib 0 | rucaparib -0.175 | [2] 0 | encorafenib 0.099 | [3] -0.031 | [4] -0.011 | filanesib 0.002 | zotarolimus 0.006 | idasanutlin 0.012 | [5] -0.015 | gefitinib -0.037 | lapatinib 0.021 | pictilisib -0.016

TACC2 (UniProt O95359)
inactive: saracatinib -0.003 | sotrastaurin 0.115 | alvocidib -0.084 | Tubastatin A -0.041 | [1] 0.075 | defactinib -0.091 | rucaparib -0.045 | [2] -0.105 | encorafenib -0.013 | [3] 0.039 | filanesib -0.107 | zotarolimus -0.003 | idasanutlin -0.042 | alisertib 0.1 | [5] 0.01 | gefitinib -0.027 | [6] 0.011 | lapatinib 0.011 | pictilisib 0.046

SYNE1 (UniProt Q8NF91)
inactive: saracatinib -0.054 | sotrastaurin -0.086 | alvocidib 0.011 | Tubastatin A 0.193 | [1] -0.14 | defactinib -0.092 | rucaparib -0.039 | [2] 0.045 | encorafenib -0.101 | [3] 0.076 | [4] 0.316 | filanesib -0.079 | zotarolimus 0.019 | idasanutlin -0.029 | alisertib 0.002 | gefitinib 0.049 | [6] 0.084 | pictilisib 0.187

SURF1 (UniProt Q15526)
Chain of UniProt Q15526 (Q15526 whole entry, looked up): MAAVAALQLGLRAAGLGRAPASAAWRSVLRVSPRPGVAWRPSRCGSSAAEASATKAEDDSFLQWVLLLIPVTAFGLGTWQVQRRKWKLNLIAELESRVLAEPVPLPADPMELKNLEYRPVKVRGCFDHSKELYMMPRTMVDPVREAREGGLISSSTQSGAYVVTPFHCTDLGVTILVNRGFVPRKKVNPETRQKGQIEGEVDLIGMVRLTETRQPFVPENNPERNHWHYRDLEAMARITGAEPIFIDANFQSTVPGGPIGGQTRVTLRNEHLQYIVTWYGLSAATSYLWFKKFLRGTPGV
inactive: saracatinib 0.034 | sotrastaurin -0.084 | alvocidib -0.078 | Tubastatin A -0.03 | [1] 0.026 | defactinib -0.012 | rucaparib -0.083 | [2] -0.092 | encorafenib 0.017 | [3] -0.105 | [4] 0.053 | filanesib -0.032 | zotarolimus -0.008 | idasanutlin 0.025 | alisertib -0.098 | [5] -0.004 | gefitinib -0.055 | [6] 0.083 | lapatinib 0.058 | pictilisib 0.051

SP3 (UniProt Q02447)
inactive: saracatinib 0.048 | sotrastaurin -0.122 | alvocidib 0.033 | Tubastatin A -0.205 | [1] -0.032 | defactinib 0.042 | rucaparib -0.004 | [2] -0.05 | encorafenib -0.053 | [3] 0.04 | [4] -0.001 | filanesib -0.008 | zotarolimus -0.024 | idasanutlin 0.052 | alisertib -0.084 | [5] 0.037 | gefitinib -0.038 | [6] -0.04 | lapatinib 0.016 | pictilisib 0.041

SLC44A2 isoform 2 (UniProt Q8IWA5)
Chain of UniProt Q8IWA5 (Q8IWA5 whole entry, looked up): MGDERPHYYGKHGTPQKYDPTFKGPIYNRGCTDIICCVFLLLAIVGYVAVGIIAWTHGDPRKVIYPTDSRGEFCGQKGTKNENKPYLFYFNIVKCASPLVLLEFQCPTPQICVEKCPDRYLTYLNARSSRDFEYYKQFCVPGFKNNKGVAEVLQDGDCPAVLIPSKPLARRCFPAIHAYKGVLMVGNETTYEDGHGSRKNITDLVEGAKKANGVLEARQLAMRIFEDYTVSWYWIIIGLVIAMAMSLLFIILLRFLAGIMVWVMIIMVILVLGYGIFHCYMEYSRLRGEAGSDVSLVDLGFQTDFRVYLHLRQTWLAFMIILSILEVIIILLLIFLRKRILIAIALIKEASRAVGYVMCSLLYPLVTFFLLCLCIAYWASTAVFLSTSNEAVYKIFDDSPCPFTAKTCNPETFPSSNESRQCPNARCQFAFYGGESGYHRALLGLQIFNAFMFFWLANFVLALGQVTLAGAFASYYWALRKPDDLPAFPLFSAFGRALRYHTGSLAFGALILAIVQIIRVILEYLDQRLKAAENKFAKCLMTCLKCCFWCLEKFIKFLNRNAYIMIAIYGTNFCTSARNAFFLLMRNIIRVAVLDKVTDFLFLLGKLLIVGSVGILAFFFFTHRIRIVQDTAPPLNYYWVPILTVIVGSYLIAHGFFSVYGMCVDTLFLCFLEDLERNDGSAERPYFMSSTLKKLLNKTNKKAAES
inactive: saracatinib 0.104 | sotrastaurin 0.056 | alvocidib -0.051 | Tubastatin A -0.053 | [1] -0.055 | defactinib -0.137 | rucaparib -0.044 | [2] 0.043 | encorafenib -0.125 | [3] 0.02 | [4] 0.018 | filanesib 0.048 | zotarolimus -0.028 | idasanutlin 0.026 | alisertib -0.118 | gefitinib 0.002 | [6] 0.057 | pictilisib 0.13

TAF6L (UniProt Q9Y6J9)
Chain of UniProt Q9Y6J9 (Q9Y6J9 whole entry, looked up): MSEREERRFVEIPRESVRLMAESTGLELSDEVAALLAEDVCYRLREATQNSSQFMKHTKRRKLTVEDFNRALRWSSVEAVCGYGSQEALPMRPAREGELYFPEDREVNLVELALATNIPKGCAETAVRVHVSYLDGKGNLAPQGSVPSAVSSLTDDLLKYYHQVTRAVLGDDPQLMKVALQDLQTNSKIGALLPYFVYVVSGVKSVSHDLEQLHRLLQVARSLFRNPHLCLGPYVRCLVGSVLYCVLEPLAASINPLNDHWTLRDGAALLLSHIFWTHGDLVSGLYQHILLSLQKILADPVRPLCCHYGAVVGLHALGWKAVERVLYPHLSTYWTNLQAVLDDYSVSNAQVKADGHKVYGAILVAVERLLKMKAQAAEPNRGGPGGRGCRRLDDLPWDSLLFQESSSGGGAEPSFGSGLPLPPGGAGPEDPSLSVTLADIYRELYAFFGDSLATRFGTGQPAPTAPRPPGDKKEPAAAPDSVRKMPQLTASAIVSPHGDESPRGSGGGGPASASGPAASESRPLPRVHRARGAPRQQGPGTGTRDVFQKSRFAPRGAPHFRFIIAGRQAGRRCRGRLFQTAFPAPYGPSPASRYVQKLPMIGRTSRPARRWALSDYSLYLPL
inactive: saracatinib 0.148 | sotrastaurin -0.2 | alvocidib -0.055 | Tubastatin A -0.012 | [1] -0.044 | [2] 0.035 | filanesib 0.177 | zotarolimus 0.049 | idasanutlin 0.001 | alisertib -0.13 | [5] 0.166 | gefitinib 0.054 | [6] 0.038 | lapatinib -0.133 | pictilisib 0.166

SRFBP1 (UniProt Q8NEF9)
Chain of UniProt Q8NEF9 (Q8NEF9 whole entry, looked up): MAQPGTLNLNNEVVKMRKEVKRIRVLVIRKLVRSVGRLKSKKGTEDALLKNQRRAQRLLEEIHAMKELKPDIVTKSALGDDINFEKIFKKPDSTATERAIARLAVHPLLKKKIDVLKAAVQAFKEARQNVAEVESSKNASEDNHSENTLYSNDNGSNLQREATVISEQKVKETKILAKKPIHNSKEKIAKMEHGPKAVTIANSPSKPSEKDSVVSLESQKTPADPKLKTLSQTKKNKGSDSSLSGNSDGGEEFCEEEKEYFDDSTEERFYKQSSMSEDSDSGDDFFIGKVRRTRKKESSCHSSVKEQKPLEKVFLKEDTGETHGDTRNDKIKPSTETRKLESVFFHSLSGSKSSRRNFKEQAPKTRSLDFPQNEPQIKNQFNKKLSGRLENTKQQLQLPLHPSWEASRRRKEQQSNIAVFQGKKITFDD
active: rucaparib 0.446
inactive: saracatinib 0.038 | sotrastaurin -0.01 | alvocidib 0.096 | Tubastatin A 0.084 | [1] 0.052 | [2] -0.15 | encorafenib -0.057 | [4] 0.013 | filanesib 0.193 | zotarolimus -0.021 | idasanutlin -0.018 | alisertib -0.027 | [5] 0.306 | gefitinib 0.06 | [6] -0.072 | lapatinib 0.13 | pictilisib -0.065

SSB (UniProt P05455)
Chain of UniProt P05455 (P05455 whole entry, looked up): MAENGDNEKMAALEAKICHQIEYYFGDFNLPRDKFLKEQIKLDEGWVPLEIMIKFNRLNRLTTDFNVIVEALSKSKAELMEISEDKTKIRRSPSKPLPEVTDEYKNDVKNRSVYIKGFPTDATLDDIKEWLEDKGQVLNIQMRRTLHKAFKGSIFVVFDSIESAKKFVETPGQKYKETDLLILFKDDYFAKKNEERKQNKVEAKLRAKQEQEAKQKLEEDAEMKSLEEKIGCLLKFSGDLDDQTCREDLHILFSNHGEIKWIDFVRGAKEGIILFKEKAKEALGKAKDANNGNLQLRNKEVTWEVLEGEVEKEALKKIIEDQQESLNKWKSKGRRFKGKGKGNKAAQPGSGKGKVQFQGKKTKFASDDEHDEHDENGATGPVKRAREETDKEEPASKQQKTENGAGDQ
inactive: saracatinib -0.001 | sotrastaurin -0.158 | alvocidib -0.123 | Tubastatin A 0.015 | [1] 0.016 | defactinib -0.187 | rucaparib -0.031 | [2] -0.089 | encorafenib 0 | [3] 0.042 | [4] -0.036 | filanesib 0.049 | zotarolimus -0.063 | idasanutlin 0 | alisertib -0.046 | [5] -0.132 | gefitinib -0.016 | [6] -0.101 | lapatinib -0.031 | pictilisib -0.042

TCERG1 (UniProt O14776)
inactive: saracatinib -0.051 | sotrastaurin -0.086 | alvocidib -0.18 | Tubastatin A 0.11 | [1] -0.011 | defactinib -0.288 | rucaparib -0.003 | [2] 0.08 | encorafenib 0.063 | [3] -0.105 | [4] 0.104 | filanesib -0.008 | zotarolimus 0.025 | idasanutlin -0.087 | alisertib 0.043 | [5] 0.054 | gefitinib 0.073 | [6] -0.003 | lapatinib -0.036 | pictilisib 0

SRSF6 (UniProt Q13247)
Chain of UniProt Q13247 (Q13247 whole entry, looked up): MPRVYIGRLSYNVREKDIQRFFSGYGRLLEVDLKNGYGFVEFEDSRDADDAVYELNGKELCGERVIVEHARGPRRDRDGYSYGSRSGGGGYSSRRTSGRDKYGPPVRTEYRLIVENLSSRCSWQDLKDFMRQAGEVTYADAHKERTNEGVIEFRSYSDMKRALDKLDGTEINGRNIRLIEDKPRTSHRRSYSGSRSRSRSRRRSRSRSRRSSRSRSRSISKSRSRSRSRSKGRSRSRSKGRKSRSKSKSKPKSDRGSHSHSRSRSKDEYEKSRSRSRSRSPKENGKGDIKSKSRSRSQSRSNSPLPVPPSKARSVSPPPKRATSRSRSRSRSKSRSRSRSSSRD
inactive: saracatinib 0.032 | sotrastaurin 0.031 | alvocidib 0.054 | Tubastatin A 0.092 | [1] -0.331 | defactinib 0.032 | rucaparib 0.227 | [2] -0.113 | encorafenib 0.096 | [3] 0.018 | [4] -0.209 | filanesib 0.218 | zotarolimus -0.118 | idasanutlin 0.375 | alisertib -0.105 | [5] -0.134 | gefitinib 0.033 | [6] -0.032 | lapatinib 0.163 | pictilisib -0.473

TMBIM1 (UniProt Q969X1)
Chain of UniProt Q969X1 (Q969X1 whole entry, looked up): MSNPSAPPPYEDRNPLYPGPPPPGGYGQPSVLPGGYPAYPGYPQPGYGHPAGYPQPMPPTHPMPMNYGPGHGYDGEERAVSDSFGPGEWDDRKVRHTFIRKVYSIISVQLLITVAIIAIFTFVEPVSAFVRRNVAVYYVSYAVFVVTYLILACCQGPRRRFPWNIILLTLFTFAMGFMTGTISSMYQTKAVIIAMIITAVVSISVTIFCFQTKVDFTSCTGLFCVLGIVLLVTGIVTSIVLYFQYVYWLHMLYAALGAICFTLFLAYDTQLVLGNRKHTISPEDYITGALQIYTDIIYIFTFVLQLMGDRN
inactive: saracatinib -0.147 | sotrastaurin 0.012 | alvocidib 0.207 | Tubastatin A 0.002 | [1] -0.042 | defactinib 0.043 | rucaparib -0.009 | [2] -0.097 | encorafenib -0.223 | [3] 0.051 | filanesib -0.161 | zotarolimus -0.117 | idasanutlin 0.013 | alisertib -0.018 | [5] -0.254 | gefitinib -0.004 | [6] 0.088 | lapatinib 0.172 | pictilisib 0.138

SUGP1 (UniProt Q8IWZ8)
Chain of UniProt Q8IWZ8 (Q8IWZ8 whole entry, looked up): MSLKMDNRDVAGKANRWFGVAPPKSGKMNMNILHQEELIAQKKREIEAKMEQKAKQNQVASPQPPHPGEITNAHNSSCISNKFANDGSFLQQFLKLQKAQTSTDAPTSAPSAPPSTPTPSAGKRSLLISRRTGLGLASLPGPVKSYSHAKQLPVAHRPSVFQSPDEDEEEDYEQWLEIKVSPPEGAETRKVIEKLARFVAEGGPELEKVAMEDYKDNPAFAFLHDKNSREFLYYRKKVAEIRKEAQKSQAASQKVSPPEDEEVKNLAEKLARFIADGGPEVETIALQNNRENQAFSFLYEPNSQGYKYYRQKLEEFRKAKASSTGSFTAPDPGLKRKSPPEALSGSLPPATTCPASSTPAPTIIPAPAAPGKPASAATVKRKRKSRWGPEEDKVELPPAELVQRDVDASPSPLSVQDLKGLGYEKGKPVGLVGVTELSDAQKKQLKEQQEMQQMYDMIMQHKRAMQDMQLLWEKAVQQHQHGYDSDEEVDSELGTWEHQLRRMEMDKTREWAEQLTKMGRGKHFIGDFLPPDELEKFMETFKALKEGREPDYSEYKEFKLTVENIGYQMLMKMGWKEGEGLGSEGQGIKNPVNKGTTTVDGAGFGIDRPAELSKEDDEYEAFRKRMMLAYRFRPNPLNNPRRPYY
inactive: saracatinib 0.012 | sotrastaurin -0.049 | alvocidib -0.129 | Tubastatin A 0.052 | [1] -0.043 | defactinib -0.124 | rucaparib -0.016 | [2] -0.074 | encorafenib -0.003 | [3] -0.02 | [4] 0.027 | filanesib -0.01 | zotarolimus 0 | idasanutlin 0.026 | alisertib -0.038 | [5] -0.007 | gefitinib 0.055 | [6] -0.02 | lapatinib -0.046 | pictilisib 0.032
